In all, about 420,000 compounds went through this assay and about 50,000 (12%) were called active. Where a call stands in place of a potency, no number is given. Inconclusive results (about 26%) are left out. This is one part of a sample in which actives are shown more often than they occur. Calls follow the shape of the dose curve; as a rule, active = well fitted inhibition curve with a large enough effect; inconclusive = small, poorly fitted or top-dose-only effect; inactive = flat fitted curve, though single readings scatter.

For 62 compounds, Potency results are on record in PubChem BioAssay AID686979 (National Center for Advancing Translational Sciences (NCATS), 2013).
Potency is read from the fitted curve at half-maximal effect.

This assay is described as follows: qHTS for Inhibitors of human tyrosyl-DNA phosphodiesterase 1 (TDP1): qHTS in cells in presence of CPT. Also: nearly all actives have a fitted effect of over 55% in size. As to conditions: chicken DT40 Tdp1-/-;hTDP1 cells + 20 nM CPT, ATP luminescence, 48 h; series mostly up to 46.2 µM. The procedure, abridged: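 Cell growth measured by CellTiter-Glo luminescence after a minimum 48 h, 37 C compound exposure with 20 nM CPT in Tdp1-knockout DT40 cells stably expressing hTDP1, seeded 400/well; qHTS titration format.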
In the case of `CCOC(=O)N1CCN(C(=O)C2CCN(S(=O)(=O)c3cc(Cl)ccc3OCC)CC2)CC1`, the Potency entry was “inactive”.
In the case of `Cc1cccc(C)c1NC(=O)C(Cl)C(=O)c1ccccc1` (configuration not stated), the Potency is 5.17 µM (active).
For `O=C(Nc1ccccc1)Nc1ccc(C(F)(F)F)cn1`, the Potency entry is “inactive”.
`CCOC(=O)C1(C)CCCN(C(=O)c2ccc(N(C)C)cc2)C1` (configuration not stated): the Potency result was “inactive”.
Regarding `Cc1ccc(-c2cc(-c3coc4ccccc4c3=O)c3c(n2)-c2cc(Cl)ccc2OC3)cc1`, the Potency result was “inactive”.
As for `Cc1ccnc(NC(=O)CCC(=O)N(CC(=O)NCc2ccccc2)Cc2ccco2)c1`, the Potency entry is “inactive”.
For `O=C(NC1CCN(Cc2ccccc2)CC1)c1ccccc1F`, the Potency result is “inactive”.
Consider `O=C1NNC(c2ccccc2)=N/C1=C\c1ccc(Cl)cc1`, for which the Potency entry is “inactive”.
For `Cc1nc(N2CCOCC2)c2c(C(=O)NCc3cccc(Cl)c3)c(C)oc2n1`, the Potency entry is “inactive”.
Regarding `COc1ccc(OC)c(Nc2nc(-c3ccc(O)c(O)c3)cs2)c1`, the Potency was 0.82 µM (active).
Regarding `COc1cccc(CNC(=O)CCC2CCCN(C(=O)c3cc(C)[nH]n3)C2)c1` (configuration not stated), the Potency result was “inactive”.
As to `CC(=O)N1C(=O)/C(=C2\SC(=S)N(NC(=O)c3ccc(O)cc3)C2=O)c2ccccc21`, the Potency result was “inactive”.
Regarding `Cc1nc2sc(C(c3ccco3)N3CCOCC3)c(O)n2n1` (configuration not stated), the Potency result is “inactive”.
On to `COc1cccc(Cn2c(=O)c(CCc3ccccc3)nc3cnc(N(C)C)nc32)c1`, for which the Potency result was “inactive”.
As for `Cc1ccc(OC(=O)c2c(C)nn(-c3ccccc3)c2C)cc1`, the Potency result is “inactive”.
In the case of `CC(C)(C)NC(=O)NC(=O)COC(=O)C1c2ccccc2Oc2ccccc21` it was “inactive”; in that of `COc1cccc(NC(=O)N(Cc2cn(C)c3ccccc23)C2CCCCCC2)c1`, 5.8 µM (active); in that of `O=C1c2ccccc2C(=O)c2c1cccc2N1CCN(C/C=C/c2ccccc2)CC1`, “inactive”.
In the case of `O=C(OCc1nnc(-c2ccccc2)o1)c1cc(=O)[nH]c2ccccc12`, the Potency result is “inactive”.
Turning to `Cn1c(SCC(=O)N2CCCc3ccccc32)nc2ccccc2c1=O`, the Potency is 7.31 µM (active).
Regarding `CCCCN(C)c1ccc([N+](=O)[O-])cc1`, the Potency result is “inactive”.
Consider `COc1cccc(CNC(=O)c2nnn(CC(=O)Nc3cc(Cl)ccc3C)c2N)c1`, for which the Potency result was “inactive”.
Consider `CSc1ncc(Cl)c(C(=O)Nc2ccc(S(=O)(=O)N3CCCC(C)C3)cc2)n1` (configuration not stated), for which the Potency was 8.2 µM (active).
With `CN(c1ccccc1)S(=O)(=O)c1ccc(C(=O)N2CCN(c3ccccc3Cl)CC2)cc1`, the Potency was 23.1 µM (active).
`CCCn1c(SCC(N)=O)nnc1C(C)C`: the Potency entry is “inactive”.
As for `Cc1cccc(CCNS(=O)(=O)c2ccc3c(c2)NC(=O)CO3)c1`, the Potency result was “inactive”.
Consider `CCCS(=O)(=O)N1CCN(C(=O)c2cccs2)CC1`, for which the Potency result was “inactive”.
Consider `NC(=O)C1(Nc2ccc(-c3ccccc3)cc2)CCCC1`, for which the Potency entry was “inactive”.
With `COc1cc(C)ccc1OCCSc1nc2ccc(NC(=O)c3ccc(C)cc3)cc2s1`, the Potency result is “inactive”.
As for `O=C(CSc1ncn[nH]1)NCc1ccc2c(c1)OCO2`, the Potency result is “inactive”.
As to `CN(C(=O)c1cccc(OC2CCN(S(=O)(=O)N(C)C)CC2)c1)C1CCOC1` (configuration not stated), the Potency result is “inactive”.
On to `O=C(NCc1cccnc1)c1cccc(-c2cc3ccccc3oc2=O)c1`, for which the Potency result was “inactive”.
As for `CC[C@]1(O)CC2CN(CCc3c([nH]c4ccccc34)[C@@](C(=O)OC)(c3cc4c(cc3OC)N(C=O)[C@H]3[C@@](O)(C(=O)OC)[C@H](OC(C)=O)[C@]5(CC)C=CCN6CC[C@]43[C@@H]65)C2)C1` (some centres not stated), the Potency is 0.146 µM (active).
As to `Cc1ccc(N(Cc2cc(=O)[nH]c3ccccc23)C(=O)CCl)cc1`, the Potency is 2.91 µM (active).
In the case of `O=C(CNS(=O)(=O)c1cccc(C(F)(F)F)c1)Nc1ccccc1F`, the Potency result was “inactive”.
With `CCc1cccc(CC)c1NC(=S)Nc1ccc2cn[nH]c2c1` the entry was “inactive”; with `CCOc1ccc(-n2c(SCC(=O)NCc3ccccc3)nc3n[nH]c(C)c3c2=N)cc1`, 9.2 µM (active); with `COc1ccc(N(C)C(=O)CCS(=O)(=O)c2cccc3nsnc23)cc1`, “inactive”.
Consider `COc1ccc(/C=N/NC(=O)c2ccncc2)cc1CN1CCCc2ccccc21`, for which the Potency entry is “inactive”.
Turning to `Cc1cc(C)cc(NC(=O)CCS(=O)(=O)c2cc3c4c(c2)CCN4C(=O)CC3)c1`, the Potency result is “inactive”.
For the compound `COc1ccccc1C(c1nnnn1C(C)(C)C)N1CCN(Cc2ccccc2)CC1` (configuration not stated), the Potency result was “inactive”.
As for `C/C(=N\NC(=O)Cc1ccccc1[N+](=O)[O-])c1cccnc1`, the Potency entry is “inactive”.
Turning to `CCOC(=O)C1=C(C)c2ccccc2OC1(C)C(=O)OCC` (configuration not stated), the Potency entry is “inactive”.
With `COC(=O)Cc1ccc(OCC(=O)Nc2ccc(OC(F)(F)F)cc2)cc1` the entry was “inactive”; with `CC1CN(C(=S)Nc2ccc(S(N)(=O)=O)cc2)CC(C)O1` (configuration not stated), “inactive”.
On to `O=C(COc1ccc([N+](=O)[O-])cc1)Nc1cccc(C(=O)Nc2ccccc2C(=O)O)c1`, for which the Potency entry was “inactive”.
`CN(CC(=O)Nc1cccc(F)c1)C(=O)CC1CCCC1`: the Potency entry was “inactive”.
In the case of `COc1ccccc1CNC(=O)C(=O)NCC(c1ccco1)S(=O)(=O)c1ccc(F)cc1` (configuration not stated) it was 20.6 µM (active).
With `Cc1cc(C)cc(NC(=O)NCc2ccccn2)c1`, the Potency result is “inactive”.
In the case of `Cn1c(=O)cc(OCC(=O)N2CCN(c3ccccc3)CC2)c2ccccc21`, the Potency result is “inactive”.
With `Nc1ncnc2c1ncn2[C@@H]1O[C@H](C(=O)N2CCSC2)[C@@H](O)[C@H]1O` the entry was “inactive”.
Consider `CN(C)/C=C/C(=O)c1ccccc1F`, for which the Potency result was “inactive”.
With `Cn1c(=O)c2c(nc(N3CCOCC3)n2CCNC2=NCCC2)n(C)c1=O` the entry was “inactive”; with `COc1ccccc1OCCOc1ccc(/C=N/n2cnnc2)cc1`, “inactive”; with `Cc1cccc(Cc2c(C)nc3nc(SCc4ccccc4Cl)nn3c2C)c1`, 23.1 µM (active).
Take `CCCc1nnc(NC(=O)CCC(=O)NC2CC2)s1`: the Potency result is “inactive”.
`C[C@H](CO)N1C[C@H](C)[C@@H](CN(C)C(=O)C2CCCCC2)OCc2cnnn2CCCC1=O`: the Potency entry is “inactive”.
With `O=C(C1CCC(Cn2c(=O)c3sccc3n(Cc3ccccc3F)c2=O)CC1)N1CCCCC1` (configuration not stated) the figure was 23.1 µM (active); with `CCOC(=O)c1c(S(=O)(=O)N2CCC(C(=O)NCc3ccccc3OC)CC2)c(C)n(C)c1C`, “inactive”; with `Cc1cc(NC(=O)CSCC(=O)NC(C)c2ccccc2)no1` (configuration not stated), “inactive”.
Turning to `CC(=O)Nc1ccccc1OC(C)C(=O)N1CCC(C)CC1` (configuration not stated), the Potency result is “inactive”.
With `COc1ccc(CCNC(=O)c2ccc(NC(=O)CC3SC(N4CCCCC4)=NC3=O)cc2)cc1OC` (configuration not stated) the entry was “inactive”.
